# Laboratory results taken from PubChem BioAssay AID1347417 (National Center for Advancing Translational Sciences (NCATS), 2020).
# Out of some 120,000 compounds screened, about 5,300 (4.4%) were called active. Roughly 22% stayed inconclusive and do not appear here. This is one part of a sample in which actives are shown more often than they occur. Values without a mark were called inactive. The call rests on the fitted dose curve; in most records, active means well fitted inhibition curve with a large enough effect; inconclusive means small, poorly fitted or top-dose-only effect; inactive means no such curve, though single readings can be large or run the other way.
# Test: qHTS Primary assay for Inhibitors of Plasmodium falciparum Dd2 growth in vitro; further: nearly all actives have a fitted effect of over 65% in size;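 on activity, negative = inhibition: plate controls were DMSO vehicle for no effect and reference drug for full effect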
# Details: P. falciparum Dd2 growth, SYBR Green, 72 h; series mostly up to 28.9 µM; activity, negative = inhibition: at the top concentration
# From the text: Malaria, a parasitic disease spread to humans through the bite of a Plasmodium infected Anopheles mosquito, continues to be a global health burden affecting millions of people, with an estimated 228 million cases and 405,000 deaths in 2018. Concerns about safety and limitations of current antimalarial treatments strongly emphasize the need to develop new therapeutic options. The scarce number of chemotypes and validated drug targets with efficacy against the liver stage, have hindered development of new antimalarials. To address this, a chemoprophylactic drug discovery effort was conducted through a combined phenotypic high-throughput asexual blood stage and liver stage screen, providing a robust foundation to identify liver-stage active lead chemotypes. Compounds were initially screened against Plasmodium falciparum Dd2 strain parasites using a in vitro SYBRGreen-1 based 72 hr proliferation assay to identify novel chemotypes to advance to liver stage assays. NIH/NCATS Early Translation Branch Assay Submitter (PI): Anton Simeonov Ph.D.
# Malaria-vivax Assay Protocol: PROTOCOL TABLE (as described by Inglese et al., 2007) SEQUENCE No. (e.g., 1, 2, 3, etc.); […] (e.g., Cells, Incubation, Reagent, etc.); VALUE; DESCRIPTION SEQUENCE, Parameter, Description 1; Reagent; 3 uL complete malaria growth medium, 1536 TC treated Black clear bottom plate 2; Controls; 23 nL positive control artesunate (300 nM final) to column 1; Neutral control DMSO to columns 2-4 3; Compound; 23 nL of compounds in dose response concentration (29 uM to 0.5 nM final) 4; Reagent; 5 uL malaria infected red blood cells (2.5% hematocrit final, 0.3% parasitemia 5; Time; 72 hours at 37C (5% O2, 5% CO2, 90% N2; 95% Rh) 6; Reagent; 2 uL lysis buffer/SYBRGreen-1, 25 sec shake immediately following dispense 7; Time; ~16 hours at 37C (5% O2, 5% CO2, 90% N2; 95% Rh) 8; Detector; EnVision (PerkinElmer) bottom read at 485/14nm excitation and 535/25 nm emission NOTES (numbers refer to sequence above): 1; Complete Malaria Growth Media: 1X RPMI-1640 w/L-glutamine, 5.5g/L Albumax II, 367 uM Hypoxanthine, 25 mM HEPES, 0.25% Sodium Bicarbonate, 35 uM Gentamicin sulfate 2; Controls were added using the Kalypsis Pintool (Wako USA) equipped with 1536 pinhead 3; Compounds were added in a 7-point, titration with a high final concentration of 29 uM by Pintool from seven inter-plate titrations of library plates and two DMSO control plates at the beginning and end (see Yasgar et al., 2008). 4; Red blood cells infected with Plasmodium falciparum Dd2 parasites were used. 6; Lysis buffer: 20 mM Tris-HCl, 10 mM EDTA, 0.16% Saponin, 1.6% Triton-X, 10X SYBR Green. REFERENCE: Inglese J, Shamu CE, Guy RK. 2007. Reporting data from high-throughput screening of small-molecule libraries. Nat Chem Biol. doi:10.1038/nchembio0807-438 Yasgar A, Shinn P, Jadhav A, Auld D, Michael S, Zheng W, Austin CP, Inglese J, Simeonov A. 2008. Compound Management for Quantitative High-Throughput Screening. J Lab Autom 13:79-89. doi:10.1016/j.jala.2007.12.004
# Potency means the concentration at half of the fitted maximal effect.
SMILES,"activity, negative = inhibition",Potency,outcome
CCOc1ccccc1NC(=O)Cn1c(=O)n(Cc2ccccc2)c(=O)c2c(C)c(C(=O)N(C)C)sc21,–,3.16 µM (active),–
CC1=C[C@@H](CN2CCCC2)[C@H](C(C)C)C[C@H]1Cc1nnc(-c2ccc([N+](=O)[O-])cc2)o1,–,1.78 µM (active),–
Cc1ccc(-c2nc(C(=O)N3CCN(c4ccccn4)CC3)no2)cc1,–,–,inactive
CCC(=O)N1CCc2c(sc3ncnc(NCc4cccnc4)c23)C1,–,–,inactive
COc1ccc(C(=O)N2CCCC3(C2)C(=NC2CCCC2)NC(=O)N3c2cc(F)cc(F)c2)cc1 (stereo not given),-18.2%,–,–
N#Cc1ccccc1NC(=O)c1cc2n(n1)CC(c1ccc(Br)cc1)OC2 (stereo not given),-17%,–,–
COc1cccc([C@H]2CN(c3cc(C)nc(N)n3)[C@@H]3C4CCN(CC4)[C@H]23)c1,–,11.2 µM (active),–
COCC(=O)NC1CCN(c2ccc(C)cc2)C1=O (stereo not given),-4.4%,–,–
Cc1ccc(-c2cn3c(n2)sc2cc(C(=O)NCc4cccs4)ccc23)c(C)c1,–,11.2 µM (active),–
COCC1CN(C(C)=O)CC12CCN(Cc1ccccc1OC)CC2 (stereo not given),15%,–,–
COC1C(=O)N(C2CCN(Cc3ccc(O)cc3)CC2)C12CCOCC2 (stereo not given),-25.7%,–,–
COc1ccc(CCNc2nc(-c3ccc(F)cc3)cc(C(F)(F)F)n2)cc1OC,-11.5%,–,–
COC[C@@H]1CN(S(=O)(=O)c2cccc(F)c2)C[C@H]1c1ccncc1,2.93%,–,–
CC1=C[C@@H](CNC2CCN(C)CC2)[C@H](C(C)C)C[C@H]1Cc1nc2ccccc2[nH]1,–,7.08 µM (active),–
COc1cc(C(=O)Nc2ccc(-n3c(C)nc4ccccc4c3=O)cc2)cc(OC)c1OC,-5.62%,–,–
CCOc1ccc(-c2n[nH]c3c2C(c2ccccc2OC)N(c2ccc(Br)cc2)C3=O)cc1 (stereo not given),–,10 µM (active),–
COc1ccc(S(=O)(=O)c2cn(C)c3cc(N4CCCCC4)c(F)cc3c2=O)cc1,–,8.91 µM (active),–
CCNC(=O)[C@@H]1C[C@H](N)CN1C(=O)[C@@H](C)c1ccc2cc(OC)ccc2c1,-4.1%,–,–
Cc1n[nH]c(C)c1CCC(=O)N[C@@H]1CN(S(C)(=O)=O)C[C@H]1CN(C)C,52.8%,–,–
CC[C@@]1(C(=O)O)C[C@H](C(=O)NCCCO)[C@H](c2ccc(OC)cc2)N1C,-0.459%,–,–
COc1ccc(OCc2nc(C)c(CCO)c(=O)n2CC(=O)Nc2ccccc2C)cc1,0.0593%,–,–
CCOc1ccc(C(=O)N2CCCN(C(=O)C3CC3)c3ccccc32)cc1,–,–,inactive; activator; fitted 1.7783 uM
COC[C@H]1CCCN1Cc1nc(C2(O)CCN(C(=O)C3CCOCC3)CC2)cs1,–,–,inactive
COc1ccc(-c2ccnc3nc(CC(C)C)nn23)c(F)c1,-29.2%,–,–
O=C(Cc1ccc(Oc2ccccc2)cc1)N1CC(COc2ccccc2)C2(C1)CN(C(=O)c1cn[nH]c1)C2 (stereo not given),-2.51%,–,–

SMILES,"activity, negative = inhibition",Potency,outcome
Cc1ccc(S(=O)(=O)NCc2nc3nc(C)cc(C)n3n2)cc1,-23.8%,–,–
CC(C)Oc1cccc(-c2n[nH]c3c2CC(=O)N(Cc2ccccc2)C3)c1,–,–,inactive [at 44.1 µM]
COc1ccccc1N1CCN(c2ncnc3onc(-c4ccc(F)cc4)c23)CC1,–,–,inactive
Cc1ccc(C2=NC3(CCN(C(=O)c4ccc(C#N)cc4)CC3)ON2)cc1,–,4.47 µM (active),–
COc1ccc(O[C@H]2COCCN(Cc3nccn3C)C2)cc1,–,–,inactive [at 44.1 µM]
Cc1cccc(-n2ncc(C(=O)N3CCc4ccccc4C3)c2C2CCN(C(=O)OC(C)(C)C)CC2)c1,-23%,–,–
CCNC(=O)c1c(C)oc2c1CN(C(=O)CCc1ccccc1)CC2,–,–,inactive
O=C(c1ccc(F)cc1)N1CCC2(CN[S+](=O)([O-])c3ccccc3N2)C1 (stereo not given),3.8%,–,–
COc1ccc(CNC(=O)c2ccc3c(O)c(S(=O)(=O)c4ccccc4)c(=O)[nH]c3c2)cc1,–,–,inactive
Cc1ccc2c(C(=O)O)cc(NC(=O)C(C)C)cc2n1,24%,–,–
Cc1ccc(CN2CCc3nc(N4CCN(C)CC4)ncc3C2)cc1,–,–,inactive
O=C(O)CCC(=O)N1Cc2[nH]cnc2C[C@H]1c1nc(-c2ccc3ccccc3c2)no1,-13.2% [at 44.1 µM],–,–
Cc1cc(C)cc(-n2ccnc2SCC(=O)Nc2nc3ccccc3s2)c1,9.7%,–,–
CN(C)c1ccc(NC(=O)Cn2nc3n(c2=O)CCCCC3)cc1,32.9%,–,–
O=Cc1cccc(-c2cc(F)cc(F)c2)c1,20.8% [at 44.1 µM],–,–
COc1ccc(CCC(=O)N2CCC(Cc3nncn3C(C)C)C2)cc1 (stereo not given),-17.8%,–,–
O=C(NCC1(COc2cccnc2)C[C@@H](O)[C@@H](O)C1)C1CCCC1 (stereo not given in full),9.87% [at 44.1 µM],–,–
COc1cc(=O)n2c(c1C(=O)Nc1cccc(Br)c1)CCCC2,27.2%,–,–
Cc1ccc(Oc2c(C(F)(F)F)oc3c(CN4CCCCC4)c(O)ccc3c2=O)cc1,–,3.55 µM (active),–
COc1ccc(N2CCC(NC(=O)c3ccc4[nH]ccc4c3)C2=O)cc1 (stereo not given),-7.21%,–,–
COc1ccc(C(=O)N2CCCOCCNC(=O)CC2)c(OC)n1,5.64%,–,–
Cn1cc(CNC(=O)C[C@@H]2C[C@H]3O[C@H](CNC4Cc5ccccc5C4)[C@@H](O)[C@H]3O2)cn1,20.1% [at 44.1 µM],–,–
O=C(c1cccs1)N1CC(Oc2ccc(-c3nc(-c4ccccc4)no3)cc2)C1,8.59% [at 5.79 µM],–,–
O=C(c1ccc2[nH]ccc2c1)N1CCC(N2CC(OCC3CC3)C23CCOCC3)CC1 (stereo not given),–,–,inactive
Cc1ccc(S(=O)(=O)NC2(C(F)(F)F)NC(=O)N(CCc3ccccc3)C2=O)cc1 (stereo not given),12%,–,–
